Assay results reported in PubChem BioAssay AID463195 (Sanford-Burnham Center for Chemical Genomics, 2010).
Out of some 330,000 compounds screened, about 4,600 (1.4%) were called active.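 The calls were made as follows: active = inhibition of 40% or more at the single tested concentration; inactive = the rest.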 Many of the other results were omitted from the sample, so actives are more common in it than they were.

experiment: growth inhibitors of isogenic TIM10 control yeast, primary screen, counter-screen for tim10-1 yeast inhibitor project, luminescence, uHTS (AID 463195);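 also: wild-type TIM10 isogenic control strain grown at permissive 25 °C; 0% = DMSO yeast wells and 100% = minimal medium wells without yeast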; settings: S. cerevisiae TIM10 strain growth, BacTiter-Glo luminescence, 24 h; at 10 µM; hits give high values

Structure (SMILES) | inhibition
O=C(Nc1ccncc1)c1ccc(Cl)c([N+](=O)[O-])c1 | -47.9% (inactive)
C=CC1C(OC2OC(CO)C(O)C(O)C2O)OC=C(C(=O)OC)C1CC1CC(=O)CC(CC(=O)CCc2ccc(O)cc2)O1 (configuration not stated) | -2.71% (inactive)
O=C(CNC(=O)c1cccnc1)N/N=C/c1cc(Br)c(O)c(Br)c1 | -19.5% (inactive)
CC(NC(=S)Nc1ccccc1)C1COc2ccccc2O1 (configuration not stated) | 47.6% (active)
COc1cccc(NC(=O)CN(C)C(=O)/C=C/c2cn(-c3ccccc3)nc2-c2cccs2)c1 | -5.41% (inactive)
CCc1cc2cc(OC)ccc2nc1SCC(=O)Nc1cc(OC)c(OC)cc1C(=O)O | 11.1% (inactive)
Cn1c(Nc2ccccc2)cc(=O)n(C)c1=O | 0.045% (inactive)
C=CCN(c1ccc(Cl)cc1)S(=O)(=O)c1cccc(C(=O)OCC(=O)N(C)C)c1 | -12.8% (inactive)
CC(C)c1ccc(NC(=O)COC(=O)c2ccc(CN3CCCC3=O)cc2)cc1 | 1.1% (inactive)
CCOc1ccccc1C1NC(=O)NC(C)=C1C(=O)OCc1ccco1 (configuration not stated) | 0.932% (inactive)
O=C1/C(=C/c2cccs2)CCC1C1CCCC1 (configuration not stated) | -11.5% (inactive)
NS(=O)(=O)c1ccc(NC(=S)Nc2ccc(Br)c(Cl)c2)cc1 | 42.9% (active)
COC(=O)c1ccc(/C=C2/C(=O)Oc3ccccc32)cc1 | 25.7% (inactive)
CN(c1cccc(NC(=O)c2ccc(CN3CCc4ccccc4C3)cc2)c1)S(C)(=O)=O | -4.01% (inactive)
Cn1c(=O)oc2cc(S(=O)(=O)NCCC(=O)NCc3ccccc3Cl)ccc21 | 6.26% (inactive)
COc1ccc(NC(=O)CC2C(=O)NC3CCCCC3N2C(=O)c2ccc(F)cc2)cc1 (configuration not stated) | -3.23% (inactive)
CC1CC(C)(C)NC(=S)N1CCC(=O)N1CCN(Cc2ccccc2)CC1 (configuration not stated) | -2.23% (inactive)
COc1ccc(-c2cc(C3CCN(c4ncccc4[N+](=O)[O-])CC3)[nH]n2)cc1 | 33% (inactive)
CCN(CC)CCN(C(=O)c1cc(Cl)sc1Cl)c1nc2cc3c(cc2s1)OCO3 | 23.3% (inactive)
CCOc1cc(-c2cc(-c3ccc(OC)cc3)nc(N)c2C#N)ccc1O | 34% (inactive)
COc1ccc(O)c(C(=O)c2cnc3c(c2)c(-c2ccc(F)cc2)c(C#N)c(=O)n3C)c1 | 40.2% (active)

Structure (SMILES) | inhibition
Cc1ccc(NC(=O)CSc2sc3c(O)cc(=O)[nH]c3c2C#N)cc1C | -6.33% (inactive)
Cc1cc(C)c(C)c(S(=O)(=O)Nc2ccc(O)cc2)c1C | 11.4% (inactive)
C/C(=N\Nc1ccc([N+](=O)[O-])cc1)c1ccc(-n2nncc2C(C)(C)C)cc1 | 8.53% (inactive)
N#Cc1cccc(CN2CCC(=O)N([C@H](CO)c3ccccc3)CC2)c1 | 12.1% (inactive)
Cc1ccc(C(C)C)c(OCc2nnc(SCC(=O)Nc3nccs3)n2C)c1 | -14% (inactive)
CSc1nnc2ccc(-c3ccc(C)cc3)nn12 | 7.14% (inactive)
CSc1ccc(CN(C)CC(=O)NCc2ccc(F)cc2)cc1 | -1.15% (inactive)
COc1ccc(NC(=S)NCCN2CCC(C)CC2)cc1 | 4.83% (inactive)
COc1ccc(-c2cc(-c3ccc(N)cc3)nc(N)c2C#N)cc1OC | 41% (active)
FC(F)(F)c1cnc(Oc2ccccc2-c2nnc(-c3ccc(Cl)cc3)o2)c(Cl)c1 | 92.4% (active)
COc1ccc2ccn(C)c2c1 | -5.57% (inactive)
CC(=O)Nc1ccc(S(=O)(=O)NCC(=O)OCc2cc(=O)oc3ccc4ccccc4c23)cc1 | 6.88% (inactive)
Cc1ccc(Nc2cc(=O)n(C3CCCCC3)c(=O)[nH]2)cc1C | 4.8% (inactive)
CC(C)(C)c1nnc(NC(=O)C2c3ccccc3Oc3ccccc32)s1 | 29.5% (inactive)
COC(=O)[C@]1(C)N[C@H](CN(C)C(=O)c2ccc(C(C)(C)C)cc2)[C@@H]2C(=O)N(C)C(=O)[C@@H]21 | 3.29% (inactive)
CCC(C)(C)NC(=O)CN(C(=O)CCC(=O)Nc1cc(C)ccn1)c1ccc2c(c1)OCCO2 | 17.4% (inactive)
CN(CC(=O)Nc1cccc(F)c1)C(=O)CC1CCCC1 | 7.55% (inactive)
NC(=O)c1cc(S(=O)(=O)N2CCCC2)ccc1OCc1ccc(F)cc1 | -5.53% (inactive)
CCN(CC)P(=O)(/C(Cl)=C\Nc1c(C)n(C)n(-c2ccccc2)c1=O)N(CC)CC | 2.07% (inactive)
O=C(CN1CCN(C(=O)c2cccc(F)c2)CC1)Nc1ccccc1F | -0.2% (inactive)
COc1ccc(CN2CCCC(C(=O)N3CCCCC3)C2)cc1 (configuration not stated) | -13% (inactive)

Structure (SMILES) | inhibition
COC(=O)c1ccc(C2C3=C(Nc4nnnn42)c2ccccc2OC3)cc1 (configuration not stated) | 27.5% (inactive)
O=C(OCC(=O)c1cccs1)c1ccc([N+](=O)[O-])o1 | 14.1% (inactive)
Cc1ccc(NC(=O)c2cc(-c3ccccc3O)n[nH]2)cc1C | 0.905% (inactive)
COc1ccc(N2C(=O)C3C(C2=O)C(C(=O)c2ccccc2)N2CCCC32)cc1 (configuration not stated) | 7.93% (inactive)
CC(OC(=O)c1ccc2ccccc2n1)C(=O)c1ccccc1 (configuration not stated) | 3.19% (inactive)
O=C(N/N=C/c1ccc(Cl)cc1)c1nc2ccc([N+](=O)[O-])cc2c(=O)[nH]1 | -0.404% (inactive)
CNC(=S)N/N=C/c1cn(Cc2ccc(C)cc2)c2ccccc12 | 51.4% (active)
O=C(NCc1ccco1)c1cc2sccc2n1Cc1ccc(F)cc1 | 46.4% (active)
O=C(Nc1ccccc1)/C(=C\c1ccco1)NC(=O)c1ccco1 | -2.56% (inactive)
c1ccc2c(c1)CSc1sccc1C2=C1CCNCC1 | 1.38% (inactive)
O=C(CCN1CCc2ccccc2C(O)(c2ccccc2)C1)c1ccc2c(c1)OCCO2 (configuration not stated) | 47.8% (active)
CC1=NN(c2ccc(Cl)c(C(=O)O)c2)C(=O)/C1=C/c1ccc(-c2ccccc2[N+](=O)[O-])o1 | 12.6% (inactive)
CCOc1ccc2nc(N(CCCN(C)C)C(=O)c3ccc(C(=O)c4ccccc4)cc3)sc2c1 | 11.2% (inactive)
Cc1cc(Cl)ccc1OCc1nc(-c2ccncc2)no1 | -5.93% (inactive)
Cc1cccc(C(=O)Nc2ccc(C(=O)/C=C/c3cccs3)cc2)c1 | 10% (inactive)
CCc1sc(C(=O)N2CCN(CC(=O)Nc3cccc(F)c3)CC2)cc1C | 60.2% (active)
O=C(Oc1c(-c2ccco2)oc2ccccc2c1=O)c1cccnc1 | 63.5% (active)
CC(C)(C)c1cc(C(=O)N/N=C/c2ccc([N+](=O)[O-])s2)n[nH]1 | 22% (inactive)
Cc1ccsc1C(=O)N[C@@H](C)c1nnc2ccccn12 | 0.47% (inactive)
S=C(NCc1ccc(Cl)cc1)NC12CC3CC(CC(C3)C1)C2 | 61.1% (active)
